Bioassay records from PubChem.
In the library only some 8.1% were active in any assay of this set; here they are far more common.
MCF10A rereplic: A quantitative high throughput screen for small molecules that induce DNA re-replication in MCF 10a normal breast cells; MCF 10A DNA re-replication, Hoechst nuclear intensity, 48 h; 2.9% of 350,000 active; Potency, µM (highest dose often 46.1 µM), usual class: activators; also: nearly all actives have a fitted effect of over 50% in size
SW480 rerep: A quantitative high throughput screen for small molecules that induce DNA re-replication in SW480 colon adenocarcinoma cells; SW480 DNA re-replication, Hoechst DNA content imaging, 48 h; Potency, µM (series often up to 46.1 µM), most hits filed as activators; 1.8% of 340,000 active; AID 624297, 2012; also: nearly all actives have a fitted effect of over 55% in size
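DNA re-replication was detected as more nuclei of elevated Hoechst intensity after 48 hr exposure to compound (23 nL pinned per well of 250 cells).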
KB-V1 MDR tox: qHTS assay for MDR1-selective chemotherapeutics: Primary screen using the drug-selected MDR subline cells KB-V1 | AID 1347076, 2019 | Potency, µM (highest dose often 46.1 µM), hits mostly cytotoxic | KB-V1 MDR cells viability, CellTiter-Glo, 72 h | 3.4% of 400,000 active; also: nearly all actives have a fitted effect of over 60% in size
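Readout: CellTiter-Glo luminescence, 10 min after addition. Cells: KB-V1 MDR subline, 72 h at 37 degrees C with compound. Analysis: corrected, normalized data fitted to concentration-effect curves.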
ELG1 repair inh: qHTS screen for small molecules that inhibit ELG1-dependent DNA repair in human embryonic kidney (HEK293T) cells expressing luciferase-tagged ELG1 | 2.3% of 330,000 active | Potency, µM (titrated, usually from 46.1 µM), most hits filed as inhibitors | AID 504467, 2011 | HEK293T ELG1-luciferase reporter, luminescence, 16 h; DNA damage induced by 5-fluorouridine; also: nearly all actives have a fitted effect of over 55% in size
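In this reporter screen, reduction of luminescence relative to DMSO vehicle indicated activity. Compounds and 5-fluorouridine were added together to 2,000 cells per well, incubated for 16 hr at 37 °C, then developed with ONE-Glo.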
KB-3-1 cytotox: qHTS assay for MDR1-selective chemotherapeutics: Primary screen using the parental adenocarcinoma cell KB-3-1; 1.4% of 400,000 active; Potency, µM (top dose mostly 46.1 µM), usual class: cytotoxic; KB-3-1 viability, CellTiter-Glo ATP luminescence, 72 h; also: nearly all actives have a fitted effect of over 60% in size
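KB-3-1 parental drug-naive adenocarcinoma cells in DMEM/10% FBS, incubated 72 h at 37 C with pin-transferred compounds across a concentration series. Viability by CellTiter-Glo luminescence; concentration-response curves fitted after normalization.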
Of the large screens only hits and unclear results are named; the others gave an inactive call. Calls follow the shape of the dose curve; as a rule, active = well fitted curve in the direction sought with a large enough effect; inconclusive = small, poorly fitted or top-dose-only effect, or another doubt; inactive = no such curve, though single readings can be large; an effect the other way counts as inactive or inconclusive.

COc1ccc(OCc2ccc(-c3nc(C#N)c(N4CCCCC4)o3)o2)cc1	none (no result: MCF10A rereplic, SW480 rerep, ELG1 repair inh)
O=C1CC(c2ccccc2)=C(c2ccccc2)C1c1ccccc1 (stereo not drawn)	MCF10A rereplic inconclusive, SW480 rerep inconclusive, KB-V1 MDR tox 10µM, KB-3-1 cytotox inconclusive (no result: ELG1 repair inh)
Cc1noc(C)c1S(=O)(=O)Nc1ccc2c(c1)CC(=O)N([C@H](C)CO)C[C@H](C)[C@@H](CN(C)CC1CC1)O2	ELG1 repair inh inconclusive
Cc1cc(C)nc(NC2=NCC(=O)N2c2ccccc2Br)n1	KB-V1 MDR tox inconclusive
CC1=CSC2=NC(C(F)(F)F)(C(F)(F)F)NC(=O)N12	none
O=C(CSc1nnc(-c2n[nH]c3ccccc23)n1-c1ccccc1)Nc1cccc(Cl)c1	KB-V1 MDR tox 7.3µM, ELG1 repair inh inconclusive
COc1cc(/C=C/C(=O)OCC(=O)N2c3ccccc3NC(=O)C2(C)C)cc(OC)c1OC	KB-V1 MDR tox inconclusive, ELG1 repair inh 10µM, KB-3-1 cytotox inconclusive
COCCn1c(C)nc2oc3ccc(Br)cc3c(=O)c2c1=O	none
CC1CN(c2nc3c(c(=O)[nH]c(=O)n3C)n2Cc2ccccc2F)CC(C)O1 (stereo not drawn)	KB-V1 MDR tox 18.4µM, ELG1 repair inh inconclusive
Cc1ccc(S(=O)(=O)N(CCCO)CC(O)CON=C2c3ccccc3-c3ccccc32)cc1 (stereo not drawn)	MCF10A rereplic 18.4µM, SW480 rerep inconclusive, KB-V1 MDR tox inconclusive, ELG1 repair inh inconclusive, KB-3-1 cytotox inconclusive
Cc1nnc(N2CCOCC2)c2nn(-c3ccccc3)c(C)c12	KB-V1 MDR tox inconclusive
CN(C)CCCNC(=O)C1(O)c2cc(Br)ccc2NC(=O)N1c1ccc(Cl)cc1 (stereo not drawn)	none
C=CCn1c(SCC(=O)c2ccccc2)nnc1-c1ccc2c(c1)OCO2	MCF10A rereplic inconclusive, SW480 rerep inconclusive, KB-V1 MDR tox 21µM
COc1cc(C(=O)Nc2ccc(OCC(=O)N3CCOCC3)cc2C)cc(OC)c1OC	none
Cc1cccc(C)c1OCc1nc2ccccc2c(=O)n1/N=C/c1c[nH]c2ccccc12	KB-V1 MDR tox inconclusive, ELG1 repair inh 8.2µM, KB-3-1 cytotox inconclusive
COc1ccc(C2NC(=O)c3sc4nc(C)c(C(C)=O)c(-c5ccc(Cl)cc5)c4c3N2)cc1 (stereo not drawn)	MCF10A rereplic 16µM, SW480 rerep inconclusive
COc1ccc(C(=O)COC(=O)C(CC(C)C)N2C(=O)c3ccccc3C2=O)cc1 (stereo not drawn)	KB-V1 MDR tox 8.2µM
Cc1cccc(C)c1NC(=O)C1(C)CSCC(=O)N1CCc1c[nH]c2ccccc12 (stereo not drawn)	none (no result: MCF10A rereplic, SW480 rerep, ELG1 repair inh)
CCN(CC)c1nc(OCCNC(=O)Nc2ccccc2)nc(N(CC)CC)n1	MCF10A rereplic inconclusive, KB-V1 MDR tox inconclusive, ELG1 repair inh 18µM, KB-3-1 cytotox inconclusive
CSc1ccccc1NC(=O)CSc1n[nH]c(N)n1	none
C/C(=N\NC(=O)CSCc1ccc([N+](=O)[O-])cc1)c1ccccc1O	SW480 rerep inconclusive, KB-V1 MDR tox 20.6µM, ELG1 repair inh inconclusive
Cc1ccc2nc(/C(C#N)=C/c3cccc(Br)c3)[nH]c2c1	KB-V1 MDR tox inconclusive (no result: MCF10A rereplic, SW480 rerep, ELG1 repair inh)
CC12CCC(O)CC1=CCC1C2CCC2(C)C3=NN=CC3CC12 (stereo not drawn)	MCF10A rereplic 18.4µM, SW480 rerep inconclusive, KB-V1 MDR tox inconclusive, KB-3-1 cytotox inconclusive (no result: ELG1 repair inh)
COC(=O)C(C(=O)OC)c1ncccc1[N+](=O)[O-]	none
Cc1cc(=O)[nH]c2c1c(C)nn2C1CCCCC1	MCF10A rereplic 6.5µM, SW480 rerep 8.2µM
CC1=Nc2cc(C(=O)NC3CCC(C)CC3)ccc2Sc2c(C)ccc(C)c21 (stereo not drawn)	KB-V1 MDR tox 0.26µM, KB-3-1 cytotox 0.52µM (no result: MCF10A rereplic, SW480 rerep, ELG1 repair inh)
CCc1ccc2oc(=O)cc(CN3CCN(CCO)CC3)c2c1	none
CC(C)(C)C1CCc2onc(C(=O)NC3CCCC3)c2C1 (stereo not drawn)	MCF10A rereplic inconclusive, KB-V1 MDR tox 16µM, KB-3-1 cytotox inconclusive
CCNc1nc2c(c(=O)n(C)c(=O)n2C)n1Cc1ccc(F)cc1	KB-3-1 cytotox inconclusive (no result: MCF10A rereplic, SW480 rerep, ELG1 repair inh)
C=CCN(CC=C)S(=O)(=O)c1ccc2nc(NC(=O)C(C)C)sc2c1	MCF10A rereplic 8.2µM, SW480 rerep inconclusive, KB-V1 MDR tox inconclusive, ELG1 repair inh inconclusive, KB-3-1 cytotox 3.66µM
Nc1ccc(-c2nc(-c3ccccc3)nc3ccccc23)cc1	MCF10A rereplic 16µM, SW480 rerep 23µM
Cc1cc(C(=O)Nc2ccccc2N2CCOCC2)ccc1[N+](=O)[O-]	KB-V1 MDR tox inconclusive
Cc1cc(C)c(S(=O)(=O)N2CCN(CCN3C(=O)c4cccc5cccc(c45)C3=O)CC2)cc1[N+](=O)[O-]	ELG1 repair inh 3.7µM (no result: KB-V1 MDR tox, KB-3-1 cytotox)
O=C(c1csc2c1CCCC2)N1CCN(c2ccc(F)cc2)CC1	MCF10A rereplic inconclusive, ELG1 repair inh inconclusive
Cc1cc(C)c2c(c1)/C(=N/NC(=O)c1cc(C)oc1C)CCC2	MCF10A rereplic inconclusive, SW480 rerep 2.91µM
COc1ccc2nc(NC(=O)CSc3nc(C)cc(=O)[nH]3)sc2c1	none
COc1ccccc1/C=C/C=N/N1CCN(Cc2ccc(Cl)cc2)CC1	MCF10A rereplic inconclusive
COc1cccc(-n2c(CN3CCN(c4ccccn4)CC3)nc3ccc([N+](=O)[O-])cc3c2=O)c1	ELG1 repair inh inconclusive
COc1cccc(NC(=O)N2CCCC(C(=O)NCc3ccc(F)cc3)C2)c1 (stereo not drawn)	none
O=C(Nc1ccc(F)cc1)C(c1ccccc1)N1CCN(c2cccc(C(F)(F)F)n2)CC1 (stereo not drawn)	none (no result: MCF10A rereplic, SW480 rerep, ELG1 repair inh)
CC(=O)NC1=NN(C(C)=O)C(C)(c2ccco2)S1 (stereo not drawn)	MCF10A rereplic inconclusive, SW480 rerep inconclusive, KB-V1 MDR tox inconclusive, KB-3-1 cytotox inconclusive
O=[N+]([O-])c1ccc(/C=N/n2cn[nH]c2=S)cc1	none
Nc1cc(=O)[nH]c(=S)n1-c1cccc(C(F)(F)F)c1	ELG1 repair inh inconclusive
CCOc1ccc(OCC)c(NC(=O)CN(C)S(=O)(=O)c2ccc3nc(C)sc3c2)c1	MCF10A rereplic 20.6µM, KB-V1 MDR tox inconclusive, ELG1 repair inh inconclusive
Cc1ccc(O)c(C(=O)c2cnc3c(c2)COc2ccccc2-3)c1	MCF10A rereplic inconclusive, ELG1 repair inh 16µM
Cc1ccc(NC(=O)CCN2CCN(C/C=C/c3ccccc3)CC2)cc1C	MCF10A rereplic inconclusive, KB-V1 MDR tox 3.3µM
Cc1cc(C)cc(NC(=O)[C@H](Cc2c[nH]c3ccccc23)NC(=O)[C@@H]2Cc3ccccc3CN2)c1	MCF10A rereplic 21µM, SW480 rerep 18µM, KB-V1 MDR tox inconclusive
CCN(CC)c1ccc(/C=C(\C#N)C(=O)c2ccc(Br)cc2)cc1	MCF10A rereplic 13µM, SW480 rerep inconclusive
